Screens deposited in PubChem by National Center for Advancing Translational Sciences (NCATS).
D2 antagonist = D2 dopamine receptor (human) antagonism; inhibition, % at 10 µM; AID 485344; HEK293 TREx D2 cells, calcium flux, dopamine EC80; P14416; 340,000 tested, 2% active; in the data active means inhibition above about 30%; inactive means below that, where a call was filed
Target sequence (P14416 whole entry, looked up): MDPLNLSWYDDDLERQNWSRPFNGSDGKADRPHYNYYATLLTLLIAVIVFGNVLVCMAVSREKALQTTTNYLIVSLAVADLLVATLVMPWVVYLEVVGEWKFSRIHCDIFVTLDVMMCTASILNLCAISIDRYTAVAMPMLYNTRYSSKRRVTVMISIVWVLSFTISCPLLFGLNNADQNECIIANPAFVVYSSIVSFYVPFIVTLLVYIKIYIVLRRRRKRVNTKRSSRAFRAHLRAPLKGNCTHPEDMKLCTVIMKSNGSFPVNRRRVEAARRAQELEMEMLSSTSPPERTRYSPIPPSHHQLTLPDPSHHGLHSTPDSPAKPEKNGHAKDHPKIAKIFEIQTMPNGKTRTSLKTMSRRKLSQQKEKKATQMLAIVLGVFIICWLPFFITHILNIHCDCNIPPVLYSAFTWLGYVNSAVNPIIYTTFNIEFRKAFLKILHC
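Cells plated overnight at 30 C with tetracycline; no-wash calcium dye, 30–90 min RT; 10 s baseline; compound pinned; 180 s read; EC80 dopamine added; another 180 s read.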
D2 PAM-1 = positive allosteric modulators of human D2 dopamine receptor. potentiation, % at 10 µM. P14416. 340,000 tested, 0.34% active. HEK293 T-REx D2, calcium flux, EC20 dopamine potentiation;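 active means potentiation over 3 SD above the plate norm, cut at about 30% in these data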
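Using a no-wash calcium dye in inducible, force-coupled HEK293 Trex cells expressing D2, we tracked fluorescence each second for 180 s after compound, then for 180 s after EC20 dopamine to detect augmented signalling.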
D2 ag-1 = agonists of human D2 dopamine receptor | P14416 | HEK293 T-REx D2 cells, calcium flux agonist mode | activation, % at 2 µM | 340,000 tested, 0.53% active;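 active means activation over 3 SD above normal in the single-dose calcium agonist read, cut at about 30% in these data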
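Agonism scored from kinetic calcium signal (1 read/sec, 180 s) following compound pin transfer, after a 10 s baseline. Cells: HEK293 Trex line expressing inducible D2 receptor coupled to calcium, dye-loaded after overnight culture at 30 C.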
D2 PAM-2 = positive allosteric modulators of human D2 dopamine receptor; DiscoveRx D2 beta-arrestin cells, luminescence, 90 min; 100% = 57 uM dopamine signal; potentiation, % (test concentration not listed); 360,000 tested, 0.23% active; AID 624464; in the data active means potentiation above about 50%
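PathHunter D2 cells, attached overnight at 37 deg C, received compound in DMSO plus dopamine at EC20 (50 nM final) for 90 min at 37 deg C. Beta-arrestin recruitment was read as luminescence after 1 h with detection reagent at ambient temperature.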
D2 ag-2 = human D2 receptor agonism in beta-arrestin assay; P14416; DiscoveRx PathHunter D2 beta-arrestin, luminescence, 90 min; 100% = 57 uM dopamine signal; activation, % (no concentration beside the values); 360,000 tested, 0.084% active; AID 624465; in the data active means activation above about 40%
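Agonist mode: compounds alone added to overnight-plated D2 PathHunter cells for 90 min at 37 C, with 57 uM final dopamine (EC100) defining full response. Beta-arrestin recruitment detected by chemiluminescent reagent, read after 1 h at ambient temperature.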
A number is an active result; n = inactive; u = inconclusive; x = no result shown. This is a sample that favours compounds with a hit; in the whole collection about 2.4% have one here.

SMILES	D2 antagonist	D2 PAM-1	D2 ag-1	D2 PAM-2	D2 ag-2
Cc1ccc(-c2nc3cc(NC(=O)C(C)C)ccc3o2)cc1	n	n	n	n	n
CC(=O)N1CCC2(CC1)OC(=O)C(C)=C2C(=O)Nc1cc(C)ccc1C	x	n	x	x	x
CC(C)(C)NC(=O)C(c1ccco1)N(C(=O)c1csnn1)c1ccccc1 (stereo not drawn)	n	36	n	n	n
CCC(OC(=O)c1ccco1)C(=O)NCc1ccc(C)cc1 (stereo not drawn)	66	n	n	n	n
CCOC(=O)c1noc2ncn(CC(=O)Nc3cccc(C(F)(F)F)c3)c(=O)c12	x	n	n	x	x
COC(=O)C(C)n1cnc2c(nnn2-c2ccccc2)c1=O (stereo not drawn)	30.5	n	n	n	n
COc1ccccc1NC(=O)N1CCCC1C(=O)NCc1ccc2c(c1)OCO2 (stereo not drawn)	n	n	n	n	n
CCOC(=O)CSc1nc(C)cc(Oc2ccc(=O)n(C)n2)n1	36	n	n	n	n
Cc1cs/c(=N\N=C\c2ccccc2)n1Cc1ccco1	n	n	n	n	n
COc1ccc(NC(=O)CCN2C(=O)c3ccc([N+](=O)[O-])cc3C2=O)c(OC)c1	n	n	n	56	u
O=C(Nc1ccnn1C1CCN(Cc2ccccn2)CC1)c1cccc(F)c1	n	n	n	n	n
Cc1ccccc1NC(=O)Cn1nnc(-c2ccc(CN3CCC(C)CC3)cc2)n1	33	n	n	n	n
CCOC(=O)C1(Cc2ccccc2)CCN(Cc2cnn(CC)c2)CC1	n	n	n	n	n
Cc1ccc(C(C)C)c(OCCNCCc2ccccc2)c1	41	n	n	n	n
Cc1noc(C)c1C(=O)OCC(=O)NC1CCCCC1C (stereo not drawn)	n	37	n	n	n
Clc1ccccc1CSc1nc2ccncc2[nH]1	32.3	n	n	n	n
CCN1CCc2c(sc(NC(=O)Cc3ccccc3)c2C(N)=O)C1	n	n	n	n	n
CCOC(=O)N1CCN(C(=O)C2CCN(S(=O)(=O)c3cc(C)ccc3OC)CC2)CC1	33	n	n	n	n
CC(C)(C)CC(C)(C)NC(=S)NC1CCN(Cc2ccccc2)CC1	66.1	n	n	n	n
Clc1ccccc1CN(Cc1ccccc1)C(c1cccs1)c1nnnn1C1CCCC1 (stereo not drawn)	50.0	n	n	n	n
Cc1ccc([N+](=O)[O-])c(OCCCN2CCCCCC2)c1	71	n	n	n	n
CC1=C(C(=O)OCC2CCCO2)C(c2coc3ccc(C)cc3c2=O)C2=C(CCCC2=O)N1 (stereo not drawn)	n	31	n	n	n
COc1ccc(NC(=O)COC(=O)CCCOc2ccc(Cl)cc2Cl)cc1	40	n	n	n	n
CC(CCc1ccccc1)NC(=O)CN1CCN(Cc2ccccc2)C1=O (stereo not drawn)	n	n	n	n	n
CC1=C(C(=O)OCc2ccccc2)C(c2ccccc2)NC(=O)N1 (stereo not drawn)	n	n	n	53	n
SMILES	D2 antagonist	D2 PAM-1	D2 ag-1	D2 PAM-2	D2 ag-2
CCn1c(SCC(N)=O)nc2ccccc2c1=O	37	n	n	n	n
O=C(CSc1nnc(-c2ccccc2F)n1C1CC1)Nc1cccnc1Cl	n	n	n	n	n
O=c1cc2oc3cc(O)c(O)cc3c(-c3ccccc3[N+](=O)[O-])c-2cc1O	31.4	n	n	n	n
CCN(Cc1ccccc1)C(=O)Cn1c(=O)cc(C)c2c(C)nn(-c3cccc(F)c3)c21	x	n	n	x	x
COc1ccc(Cl)cc1C(=O)N1CCN(c2ccccn2)CC1	n	n	n	n	n
COc1ccc(NC(=O)CSc2c3c(nc4ccc(Cl)cc24)CCCC3)cc1Cl	x	n	n	x	x
Cc1ccc(-c2csc(=Nc3ccc(F)cc3)n2Cc2ccc3c(c2)OCO3)cc1C	x	n	n	x	x
CN(c1ccccc1C(=O)Nc1cccc(Cl)c1Cl)S(C)(=O)=O	53	n	n	n	n
COC(=O)c1ccc2c(c1)NC(=O)C(N1CCOCC1)S2 (stereo not drawn)	n	n	n	n	n
CC12CN3CC(C)(CN(C1)C3c1ccc(Br)cc1O)C2 (stereo not drawn)	36	n	n	n	n
Cc1cccc(N2CCN(C3(c4ccccc4)C(=O)c4ccccc4C3=O)CC2C)c1 (stereo not drawn)	x	n	x	x	x
COC(=O)CCC(=O)OC1(C)C(=O)C=C2C=C(C3CC3)N(CC(C)C)C=C2C1=O (stereo not drawn)	31.5	n	n	x	x
COc1ccccc1N1CCN(CC(=O)Nc2cc(F)ccc2C)CC1	85.7	n	n	n	n
Fc1cccc2sc(Nc3nnc(-c4ccccc4)o3)nc12	43.1	n	n	n	n
CC(C)OCCCNC(=O)c1ccc2c(c1)S(=O)(=O)c1ccccc1C2=O	n	n	n	72	n
CC(=N/O)/C(C)=N\NC(=O)c1ccccn1	n	n	n	n	n
COc1ccc(N2CC(NC(=O)c3c(F)cccc3Cl)CC2=O)cc1OC (stereo not drawn)	x	n	n	x	x
Cc1ccc(Nc2nc3ccccc3nc2Nc2c(C)n(C)n(-c3ccccc3)c2=O)cc1	n	n	n	n	n
CCOc1ccc(NC(=O)NCCN2CCN(c3cccc(C)c3C)CC2)cc1	n	n	n	n	n
N/C(Cc1ccc([N+](=O)[O-])cc1)=N\OC(=O)Cc1ccccc1	n	n	n	n	n
O=C(CCc1ccc(Oc2cc([N+](=O)[O-])cc([N+](=O)[O-])c2)cc1)N1CCCCC1	n	n	n	57.6	u
COc1ccc2c(c1)-c1ccccc1S(=O)(=O)N2C	34	n	n	n	n
CCN(CC)c1cc2c(cc1F)c(=O)c(S(=O)(=O)c1cc(C)ccc1C)cn2Cc1ccccc1	x	n	n	x	x
O=C1C(=O)c2ccccc2C(O)=C1c1cccc([N+](=O)[O-])c1	48.1	n	n	n	n
O=C1CCCN1Cc1ccccc1	30	n	n	n	n
O=C(Cc1cccs1)NC1CC(=O)N(c2ccc(F)cc2)C1 (stereo not drawn)	x	n	n	x	x
CC(C)CNC(=S)NC1CC2CCC(C1)N2Cc1ccccc1 (stereo not drawn)	90	n	n	n	n
Cc1ccc(-c2c[n+](CC(=O)Nc3ccccc3C)c3n2CCC3)cc1	n	n	n	n	n
Cc1cc(C(N)=O)c2cc(Br)ccc2n1	n	39	n	n	n
O=C(NCc1nc2ccccc2[nH]1)C1=C[C@@H](C2CC2)C[C@@H](OCc2ccc(CO)cc2)O1	n	n	n	n	n
